Measurements taken from the supplement of paper PMC7366291.
Where a name gives a salt, the structure may show the parent alone. ± gives the standard deviation or the standard deviation of the averaged measurements.

Experiments:
Details in all cases: 25 µM; exposure: 24-48 hpf
[1] = tested on: Danio rerio Tg(wt1b:EGFP) embryo, pronephros; assay: glomerular separation, fold change vs DMSO control; higher = glomeruli further apart (abnormal)
Method in brief: (§1)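 Each feature value is a fold change relative to the mean of same-day DMSO-treated embryos. Embryos of the Tg(wt1b:EGFP) zebrafish line, dechorionated, received 25 μM compound in 0.5% DMSO from 24 to 48 hpf at 28.5°C, in HEPES-buffered E3 with 0.003% PTU. Distances and angles were computed by a Fiji macro from 16 manually set reference points on maximum projections of dorsal pronephros images, and values beyond 2 SD of the feature mean were removed.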

[2] = tested on: Danio rerio Tg(wt1b:EGFP) embryo, pronephros; assay: glomerular width (mean of left and right), fold change vs DMSO control; higher = wider glomerulus
Method in brief: as §1

[3] = tested on: Danio rerio Tg(wt1b:EGFP) embryo, pronephros; assay: fraction of imaged embryos annotated as normal kidney; higher = less nephrotoxic; extreme values may be limits of the assay
Method in brief: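 Dechorionated Tg(wt1b:EGFP) zebrafish embryos were exposed in 12-well plates to 25 μM compound in 0.5% DMSO, 5 mM HEPES-buffered E3 with 0.003% PTU, from 24 to 48 hpf at 28.5°C. Tricaine-anaesthetised larvae were oriented dorsally in agarose-filled 96-well plates, and pronephroi were imaged by widefield fluorescence (470 nm, 10 z-slices). Each embryo was manually annotated from maximum projections. The read-out is the fraction of embryos per treatment assigned to the normal-kidney category.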

[4] = tested on: Danio rerio Tg(wt1b:EGFP) embryo, pronephros; assay: pronephric angle neck segment to proximal convoluted tubule (mean of left and right), fold change vs DMSO control; higher = larger pronephric angle
Method in brief: as §1

Row | SMILES | glomerular separation [1] | glomerular width [2] | fraction of imaged embryos annotated as normal kidney [3] | pronephric angle neck segment [4]
1 | CC1=C(/C=C/C(C)=C/C=C/C(C)=C/C(=O)O)C(C)(C)CCC1 [Retinoic acid] | 3.15 ± 1.8 | 0.639 ± 0.044 | 0 | 1.67 ± 0.033
2 | Nc1nc(=O)c2nc(CNc3ccc(C(=O)N[C@@H](CCC(=O)O)C(=O)O)cc3)cnc2[nH]1 [Folic acid] | 0.808 ± 0.29 | 0.941 ± 0.044 | 0.636 | 1.04 ± 0.014
3 | C=CCc1ccccc1OCC(O)CNC(C)C (centres undefined) [Alprenolol hydrochloride] | 0.823 ± 0.28 | 1 ± 0.074 | 0.833 | 1.07 ± 0.015
4 | CN(C)CC/C=C1/c2ccccc2COc2ccc(CC(=O)O)cc21 [Olopatadine hydrochloride] | 0.914 ± 0.34 | 0.97 ± 0.013 | 0.833 | 1.03 ± 0.025
5 | C[N+](C)(C)CCCCCC[N+](C)(C)C [Hexamethonium dibromide dihydrate] | 0.932 ± 0.3 | 1.09 ± 0.035 | 0.667 | 0.997 ± 0.041
6 | C=CC1=C(C(=O)O)N2C(=O)[C@@H](NC(=O)/C(=N\O)c3csc(N)n3)[C@H]2SC1 [Cefdinir] | 0.772 ± 0.34 | 1.04 ± 0.029 | 1 | 1.003 ± 0.0083
7 | O=C(O)c1ccccc1C(=O)Nc1ccc(S(=O)(=O)Nc2nccs2)cc1 [Phthalylsulfathiazole] | 0.926 ± 0.31 | 1.02 ± 0.015 | 0.833 | 0.943 ± 0.071
8 | CC1CCc2c(N3CCC(O)CC3)c(F)cc3c(=O)c(C(=O)O)cn1c23 (centres undefined) [Nadifloxacin] | 1.13 ± 0.33 | 1.01 ± 0.031 | 0.917 | 1.04 ± 0.029
9 | COc1nc(C)nc(Cl)c1NC1=NCCN1 [Moxonidine] | 1.07 ± 0.47 | 1.01 ± 0.011 | 1 | 0.96 ± 0.0097
10 | CCOC1O[C@H]([C@@H](COCc2ccccc2)OCc2ccccc2)[C@H](OCc2ccccc2)[C@H]1O (some centres undefined) [Tribenoside] | 1.42 ± 0.96 | 0.865 ± 0.056 | 0.667 | 1.01 ± 0.018
11 | CN1CCN(CCCN2c3ccccc3Sc3ccc(C(F)(F)F)cc32)CC1 [Trifluoperazine dihydrochloride] | 1.22 ± 0.54 | 0.953 ± 0.015 | 0.833 | 0.9555 ± 0.0078
12 | CC(Cc1cccc(C(F)(F)F)c1)NCCOC(=O)c1ccccc1 (centres undefined) [Benfluorex] | 0.843 ± 0.23 | 1 ± 0.03 | 0.917 | 1.04 ± 0.045
13 | OCCN1CCN(CC/C=C2/c3ccccc3Sc3ccc(Cl)cc32)CC1 [Zuclopenthixol dihydrochloride] | 1.17 ± 0.21 | 0.97247 ± 0.0005 | 0.833 | 1.01 ± 0.039
14 | CCOC(=O)C1=C(COCCN)NC(C)=C(C(=O)OC)C1c1ccccc1Cl (centres undefined) [Amlodipine] | 0.923 ± 0.2 | 1.03 ± 0.085 | 1 | 0.983 ± 0.029
15 | CC(=O)S[C@@H]1CC2=CC(=O)CC[C@]2(C)[C@H]2CC[C@@]3(C)[C@@H](CC[C@@]34CCC(=O)O4)[C@H]12 [Spironolactone] | 0.838 ± 0.13 | 0.912 ± 0.011 | 1 | 0.986 ± 0.036
16 | CNC(C)CCC=C(C)C (centres undefined) [Isometheptene mucate] | 0.941 ± 0.26 | 0.958 ± 0.039 | 0.917 | 0.977 ± 0.024
17 | CC1CNc2c(cccc2S(=O)(=O)N[C@@H](CCCNC(=N)N)C(=O)N2CC[C@@H](C)C[C@@H]2C(=O)O)C1 (some centres undefined) [Argatroban] | 1.4 ± 1 | 0.949 ± 0.041 | 0.909 | 0.997 ± 0.04
18 | Cc1nnc(SCC2=C(C(=O)O)N3C(=O)[C@@H](NC(=O)Cn4cnnn4)[C@H]3SC2)s1 [Cefazolin sodium salt] | 0.771 ± 0.24 | 1.072 ± 0.008 | 0.75 | 1.03 ± 0.027
19 | CN1CCN2c3ncccc3Cc3ccccc3C2C1 (centres undefined) [Mirtazapine] | 0.964 ± 0.35 | 0.98 ± 0.037 | 1 | 0.994 ± 0.056
20 | O=C1c2ccccc2S(=O)(=O)N1CCCCN1CCN(c2ncccn2)CC1 [Ipsapirone] | 1.28 ± 0.67 | 0.908 ± 0.038 | 0.917 | 1.054 ± 0.0035
21 | Cc1cn([C@H]2C[C@H](N=[N+]=[N-])[C@@H](CO)O2)c(=O)[nH]c1=O [Zidovudine, AZT] | 1 ± 0.41 | 1.06 ± 0.08 | 1 | 0.991 ± 0.018
22 | Cc1cc2cc3c(C)cc(=O)oc3c(C)c2o1 [Trioxsalen] | 0.97 ± 0.24 | 1.019 ± 0.01 | 0.917 | 1.03 ± 0.049
23 | CCn1cc(C(=O)O)c(=O)c2cc(F)c(N3CCN(C)CC3)cc21 [Pefloxacine] | 0.997 ± 0.31 | 1.01 ± 0.021 | 1 | 1.01 ± 0.018
24 | CC1(C)OC(=O)NC1=O [Dimethadione] | 1.27 ± 0.36 | 0.89 ± 0.031 | 0.667 | 1.0483 ± 0.00042
25 | CCN(CC)CC#CCOC(=O)C(O)(c1ccccc1)C1CCCCC1 (centres undefined) [Oxybutynin chloride] | 1.32 ± 0.54 | 1.04 ± 0.022 | 1 | 0.985 ± 0.028
26 | CC1(C)O[C@@H]2C[C@H]3[C@@H]4CCC5=CC(=O)C=C[C@]5(C)[C@H]4[C@@H](O)C[C@]3(C)[C@]2(C(=O)CO)O1 [Desonide] | 1.63 ± 0.49 | 1.33 ± 0.024 | 0.167 | 1.04 ± 0.13
